Screening results as filed in PubChem BioAssay.
Most compounds without a hit are left out; they make up all but 7.7% or so of the library.
PD-1 reversal – reversal of PD-1 mediated T-cell inhibition; AID 2316; 29,000 tested, under 10 active; primary human CD4 T cells, PD-L1 beads, CellTiter-Glo 96 h; activation, % (no concentration beside the values); call rule not given here
NOMO-1 viab – STK33 inhibitor candidate reducing NOMO-1 cell viability. inhibition, % (concentration not given with the values). AID 2330. 7.5% of 37,000 active. NOMO-1 AML viability, CellTiter-Glo luminescence, 72 h; in the data active means inhibition above about 80%; inconclusive means no clear call, values can overlap the other calls
Hedgehog inh – Sonic Hedgehog pathway inhibition. Shh-LIGHT2 Gli-luciferase reporter, 30 h. inhibition, % (no concentration beside the values). 2.1% of 22,000 active. AID 2313;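 active means mean inhibition across valid replicates above about 65%, limit read from the data; inconclusive means mean under the limit, yet half or more replicates past it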;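 further: pathway switched on by Shh-conditioned medium diluted 1 in 25 in low serum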
Of the large screens only hits and unclear results are named; the others gave an inactive call.

C[C@H](CO)N1C[C@H](C)[C@H](CN(C)Cc2ccc(-c3ccccc3)cc2)Oc2c(NC(=O)C3CCCCC3)cccc2C1=O	NOMO-1 viab 119.3
CCOC(=O)CC(Sc1ccccc1N)c1cc(OC)c(OC)c(OC)c1 (configuration not stated)	none
CC(=O)c1cccc(NC(=O)CSc2nc3ccccc3c(=O)n2-c2ccccc2)c1	none (no result: Hedgehog inh)
C=C1C(=O)OC2CC(C)C3(/C=C/C(C)=O)OC3CC12 (configuration not stated)	NOMO-1 viab 118
COc1cccc(C2CC(C(F)(F)F)n3ncc(C(=O)NCc4cccnc4)c3N2)c1 (configuration not stated)	none (no result: Hedgehog inh)
C[C@H]1CN([C@@H](C)CO)C(=O)Cc2cc(NS(=O)(=O)c3ccccc3)ccc2O[C@@H]1CN(C)Cc1ccc(-c2ccccc2)cc1	NOMO-1 viab 112.5
O=C(COc1ccc(Br)cc1)Nc1cccc(-c2nc3cc(Cl)ccc3o2)c1	none (no result: Hedgehog inh)
C=C(C)C(=O)OC1CC(CO)CCC/C(CO)=C\C2OC(=O)C(=C)C21 (configuration not stated)	Hedgehog inh 71 (no result: PD-1 reversal, NOMO-1 viab)
C[C@@H]1CN([C@H](C)CO)C(=O)c2cc(NC(=O)Nc3ccc(F)cc3)ccc2O[C@@H]1CN(C)CC1CCCCC1	none (no result: PD-1 reversal)
Oc1ccc(Cl)c2cccnc12	NOMO-1 viab 110 (no result: PD-1 reversal)
CCOC(=O)c1c(N)sc2c1CCC(Sc1ccccc1)C2=O (configuration not stated)	none
CCN(CC(=O)Nc1ccc(OC)cc1)S(=O)(=O)c1ccc(Cl)cc1	none (no result: Hedgehog inh)
C[C@H]1CN([C@@H](C)CO)C(=O)c2cccc(NC(=O)C3CCCCC3)c2O[C@H]1CN(C)Cc1ccc(C(=O)Nc2ccccc2N)cc1	NOMO-1 viab 127.2 (no result: Hedgehog inh)
Cc1noc(C)c1S(=O)(=O)Nc1ccc2c(c1)CC(=O)N([C@H](C)CO)C[C@@H](C)[C@H](CN(C)Cc1ccc(-c3ccccc3)cc1)O2	none (no result: PD-1 reversal)
CCOC(NC(=O)Nc1ccc(Br)cc1)(C(F)(F)F)C(F)(F)F	NOMO-1 viab 108
C[C@@H]1CN([C@H](C)CO)C(=O)c2cc(NC(=O)Nc3ccc(C(F)(F)F)cc3)ccc2O[C@H]1CN(C)Cc1ccncc1	none (no result: Hedgehog inh)
O=C(O)CCC(=O)Nc1ccc(Cc2ccncc2)cc1	none
Cc1ccc(NC(=O)CCn2cnc3ccccc3c2=O)cc1C	none (no result: Hedgehog inh)
Cn1cc(C2=C(c3cn(CCCSC(=N)N)c4ccccc34)C(=O)NC2=O)c2ccccc21	NOMO-1 viab 141.6
O=C(O)CNC(=O)CSc1ccc(Cl)cc1	none
Cc1ccccc1NC(=O)CSc1n[nH]c(-c2ccncc2)n1	none (no result: Hedgehog inh)
Cc1ccc(S(=O)(=O)Nc2ccc3c(c2)C(=O)N([C@@H](C)CO)C[C@H](C)[C@@H](CN(C)Cc2ccc(C(F)(F)F)cc2)O3)cc1	NOMO-1 viab inconclusive (no result: Hedgehog inh)
N#Cc1ccc(C(=O)Cn2cc(C(F)(F)F)ccc2=O)cc1	none
O=S(=O)(c1ccc(Cl)cc1)N1CCc2ccccc21	NOMO-1 viab 120, Hedgehog inh 81
CCc1ccc[n+](OC(=O)N(CC)CC)c1	NOMO-1 viab 102 (no result: Hedgehog inh)
CCOC(=O)c1c(CNC(C)C)oc2ccc(OC)cc12	none
O=C(CSc1nnc(-c2ccncc2)o1)c1ccc2ccccc2c1	none (no result: Hedgehog inh)
COc1ccc(OCC(=O)N2CCN(S(=O)(=O)c3ccc(OC)cc3)CC2)cc1	none (no result: Hedgehog inh)
Cc1ccc(S(=O)(=O)Nc2ccc3c(c2)C(=O)N([C@@H](C)CO)C[C@@H](C)[C@@H](CN(C)Cc2ccc(C(F)(F)F)cc2)O3)cc1	NOMO-1 viab 98 (no result: Hedgehog inh)
Cc1cccc2c(C(=O)NCCN3CCOCC3)cc(-c3ccccc3Cl)nc12	none (no result: PD-1 reversal, Hedgehog inh)
CC(NS(=O)(=O)c1ccccc1)C(=O)Nc1ccc(Cl)c(C(F)(F)F)c1 (configuration not stated)	none (no result: Hedgehog inh)
CC(=O)O[C@@H]1C[C@@H](C)[C@](O)(CCc2ccoc2)[C@]23CCC[C@](C)(C(=O)OC2)C13 (some centres not stated)	none
Nc1nnnn1/N=C1/C(=O)Nc2ccc(Br)cc21	none
CCn1c(SCC(=O)c2ccc(Br)cc2)nnc1-c1cccc(N)c1	none (no result: Hedgehog inh)
COc1cccc(NC(=O)CN(C)S(=O)(=O)c2ccc3ccccc3c2)c1	none (no result: PD-1 reversal, Hedgehog inh)
Cc1cc(O)c(Cc2c(O)cc(C)oc2=O)c(=O)o1	none
CC(=O)c1cccc(N(CC(=O)Nc2ccccc2C)S(C)(=O)=O)c1	none (no result: PD-1 reversal, Hedgehog inh)
C[C@H](CO)N1C[C@H](C)[C@@H](CN(C)Cc2ccc(-c3ccccc3)cc2)Oc2ccc(NC(=O)Nc3ccc(F)cc3)cc2C1=O	none (no result: Hedgehog inh)
C[C@@H]1CN([C@H](C)CO)C(=O)Cc2cc(NC(=O)CCCCCC(=O)Nc3ccccc3N)ccc2O[C@H]1CN(C)CC1CCCCC1	NOMO-1 viab 120 (no result: Hedgehog inh)
COC(=O)c1cc(OC)c(OC)cc1NC(=O)C(C)Oc1ccc(C(C)(C)C)cc1 (configuration not stated)	NOMO-1 viab inconclusive (no result: Hedgehog inh)
Cc1noc(C)c1NC(=O)Nc1cccc2c1O[C@@H](CN(C)S(C)(=O)=O)[C@@H](C)CN([C@@H](C)CO)C2=O	NOMO-1 viab 102.4
C[C@H](CO)N1C[C@H](C)[C@@H](CN(C)CC2CC2)Oc2c(NC(=O)CCCCCC(=O)Nc3ccccc3N)cccc2C1=O	NOMO-1 viab 121 (no result: Hedgehog inh)
CSc1sc(/C(C)=N\O)c2c1/C(=N\O)CC(C)(C)C2	none (no result: Hedgehog inh)
Cc1nnc(NC(C)C)s1	none
CCN1C2=C(C(=O)CC(C)(C)C2)C(c2ccc(OC)cc2)C2=C1CC(C)(C)CC2=O	none
C[C@H](CO)N1C[C@H](C)[C@H](CN(C)Cc2ccc(C(=O)Nc3ccccc3N)cc2)Oc2c(NC(=O)C3CC3)cccc2C1=O	NOMO-1 viab 122.0 (no result: Hedgehog inh)
C=C1C(=O)O[C@@H]2/C=C(/CO[C@@H]3O[C@H](CO)[C@@H](O)[C@H](O)[C@H]3O)CC/C=C3\C[C@H](OC3=O)[C@@H]12	none
COc1cc(NC(=O)CN(C)S(=O)(=O)c2ccc(C)cc2)c(OC)cc1Cl	none (no result: Hedgehog inh)
C[C@H]1CN([C@@H](C)CO)C(=O)Cc2cc(NC(=O)CCN3CCOCC3)ccc2O[C@@H]1CN(C)Cc1ccc(-c2ccccc2)cc1	Hedgehog inh 65
COc1ccc(NC(=O)Nc2ccc3c(c2)C(=O)N([C@H](C)CO)C[C@H](C)[C@H](CN(C)Cc2ccncc2)O3)cc1	NOMO-1 viab 94
COc1ccc(CN(C)C[C@@H]2Oc3ccc(NS(=O)(=O)c4ccc(F)cc4)cc3CC(=O)N([C@H](C)CO)C[C@H]2C)cc1	none (no result: PD-1 reversal, Hedgehog inh)
COc1cc(O)c(C(=O)CCc2ccc(OC)c(OC)c2)c(OC)c1	none
C[C@H](CO)N1C[C@H](C)[C@@H](CN(C)CC2CCCCC2)Oc2ccc(NC(=O)Nc3ccc(C(F)(F)F)cc3)cc2C1=O	NOMO-1 viab 126.8
CC(C)(C)c1ccc(OCC(=O)Nc2cccc(C(=O)O)c2)cc1	none (no result: Hedgehog inh)
Cn1c2ccccc2c2nnc(SCC(=O)c3ccc(Cl)cc3)nc21	none (no result: Hedgehog inh)
C[C@@H]1CN([C@H](C)CO)C(=O)c2cccc(NC(=O)Nc3cccc4ccccc34)c2O[C@@H]1CN(C)Cc1ccc(C(=O)O)cc1	none
CCc1nc(SCC(=O)Nc2ccc(OC)cc2)c2c3c(sc2n1)COC(C)(C)C3	none (no result: Hedgehog inh)
